# Screens (PubChem)
# EWS-Fli inh: EWS/Fli-driven NR0B1 reporter inhibitors, primary screen, A673 cells, NR0B1 luciferase, luminescence, MLPCN library; viability-normalised; inhibition, % at 12.6 µM; 350,000 compounds, 0.67% hits;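 active means mean inhibition of at least 50% after viability correction, with every replicate also passing that limit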;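 further: firefly luciferase signal divided by Alamar Blue viability fluorescence both relative to DMSO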
# PAX8 reporter: inhibitors of PAX8-driven TPO luciferase reporter, primary screen, RMG-I cells, single concentration; SteadyGlo, 24 h; inhibition, % at 12.6 µM; 360,000 compounds, 1.2% hits; AID 652154, 2013;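 active means mean replicate inhibition at least 60% with every replicate also reaching 60%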;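 further: luciferase light reporting Pax8 driven TPO promoter activity; plate controls were median of neutral control wells for no effect and mitoxantrone controls for full effect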
# ABHD5-PLIN5 inh: ABHD5-PLIN5 interaction inhibitors, primary screen, cell lysate, split luciferase complementation, luminescence; Perilipin-5 (Homo sapiens) + 1-acylglycerol-3-phosphate O-acyltransferase ABHD5 (Homo …; Split G. princeps luciferase complementation, 4 h; inhibition, % at 4 µM; 360,000 compounds, 0.78% hits;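 active means inhibition above the mean inhibition across every tested compound plus 3 SD, cut at about 22% in these data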;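 further: 0% = DMSO only wells and the 100% control is not disclosed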
# Target sequence (Q00G26 whole entry, looked up): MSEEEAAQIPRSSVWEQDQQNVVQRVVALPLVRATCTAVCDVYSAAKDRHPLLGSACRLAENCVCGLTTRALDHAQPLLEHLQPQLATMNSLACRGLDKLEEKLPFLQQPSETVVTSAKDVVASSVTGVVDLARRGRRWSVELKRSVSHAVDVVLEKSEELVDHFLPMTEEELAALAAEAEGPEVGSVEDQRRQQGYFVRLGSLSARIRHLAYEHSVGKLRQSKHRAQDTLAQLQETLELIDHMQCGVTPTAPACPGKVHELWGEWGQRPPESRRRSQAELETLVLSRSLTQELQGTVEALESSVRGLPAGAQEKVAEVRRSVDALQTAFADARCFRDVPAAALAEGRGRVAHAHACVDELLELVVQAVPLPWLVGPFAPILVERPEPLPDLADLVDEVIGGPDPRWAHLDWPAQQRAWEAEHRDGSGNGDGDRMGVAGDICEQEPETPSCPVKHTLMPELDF
# Target sequence (Q8WTS1 whole entry, looked up): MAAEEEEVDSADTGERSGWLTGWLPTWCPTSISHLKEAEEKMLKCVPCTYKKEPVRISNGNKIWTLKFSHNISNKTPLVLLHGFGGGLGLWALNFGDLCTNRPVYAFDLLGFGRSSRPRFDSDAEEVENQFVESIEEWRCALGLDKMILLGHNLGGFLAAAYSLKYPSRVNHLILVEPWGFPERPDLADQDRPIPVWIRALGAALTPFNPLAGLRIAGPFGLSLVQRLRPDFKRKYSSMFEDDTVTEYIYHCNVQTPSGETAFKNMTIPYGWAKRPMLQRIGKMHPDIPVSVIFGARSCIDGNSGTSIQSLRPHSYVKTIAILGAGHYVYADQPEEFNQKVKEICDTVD
# Peg3 promoter: Peg3 promoter-driven luciferase inhibitors, primary screen, cell-based, HeLa, luciferase luminescence. HeLa PEG-Prom luciferase reporter, overnight. inhibition, % at 20 µM. 360,000 compounds, 1.7% hits. AID 588405, 2011;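 active means inhibition of at least 50% at 20 µM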
# MITF TRPM1 inh: inhibitors of MITF-dependent TRPM1 promoter reporter, primary screen, cell-based, SK-MEL-5, single point, luciferase | SK-MEL-5 TRPM1 promoter luciferase, 24 h | inhibition, % at 12.5 µM | 330,000 compounds, 0.83% hits | AID 488899, 2010;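 active means mean inhibition across replicates of 60% or more, whatever share of single replicates reaches that level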
# Shn3 3UTR inh: reduction of Shn3 3'UTR firefly luciferase signal, primary screen, Schnurri-3 inhibitor project, cell-based, Clone20 osteoblasts, set 2; 360,000 compounds, 0.52% hits; Clone20 osteoblast Shn3 3'UTR firefly luciferase, 24 h; AID 588674, 2011; inhibition, % at 12.5 µM;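 active means mean inhibition of at least 75% with every replicate also reaching 75%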;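 further: 0% = median of neutral control wells and 100% = pilot-screen positive control compound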
# The depositor's hits bear a star; ? = inconclusive; . = not tested or not shown. In the library only some 3% were active in any assay of this set; here they are far more common.
SMILES,EWS-Fli inh,PAX8 reporter,ABHD5-PLIN5 inh,Peg3 promoter,MITF TRPM1 inh,Shn3 3UTR inh
COc1ccc(Oc2nc(-c3ccccn3)ncc2OC)cc1,23,3,0,1,3,5
CCS(=O)(=O)N1CC2(CN(Cc3cccc(Cl)c3)[C@H](CO)c3c2c2ccc(OC)cc2n3C)C1,3,.,.,.,.,.
Cc1ccc(C)c(Nc2cc(C)nc(-c3ccccc3O)n2)c1,62*,13,-5,25,42,40
C[C@H](CO)N1C[C@H](C)[C@H](CN(C)S(C)(=O)=O)Oc2cc(-c3cccc(F)c3)ccc2S1(=O)=O,5,-12,.,.,.,.
Cc1ccc(S(=O)(=O)Nc2ccc3cn[nH]c3c2)c(C)c1,0,24,3,19,10,16
Cc1ccc(S(=O)(=O)Nc2ccc3c(c2)C(=O)N([C@H](C)CO)C[C@@H](C)[C@@H](CN(C)Cc2ccc4c(c2)OCO4)OCCCC[C@@H](C)O3)cc1,26,97*,.,.,.,.
Cc1ccc2nc(-c3cccnc3)cc(C(=O)N3CCN(c4ccc([N+](=O)[O-])cc4)CC3)c2c1,4,57,-4,100*,8,18
CCC(=O)OCCNc1cc(Sc2nc3ccccc3s2)c2nonc2c1[N+](=O)[O-],.,.,21,99*,59,49
COCC1=C([C@H](O)c2ccccc2)[C@H](CO)[C@@H]2C(=O)N(Cc3ccccc3)C(=O)[C@@H]2C1,-2,-3,.,.,.,.
NC(Cc1ccc(C(F)(F)F)cc1)c1csc(Nc2ccc(C(=O)NCc3ccco3)cn2)n1 (stereo not given),4,-2,9,86*,.,-21
C[C@@H]1CN([C@H](C)CO)C(=O)c2cc(N(C)C)ccc2O[C@@H](C)CCCCO[C@@H]1CN(C)C(=O)c1ccccc1,-2,23,.,.,.,.
COc1ccc2c3c([nH]c2c1)[C@H](CO)N(C(C)=O)CC31CN(C(=O)c2cccc(F)c2)C1,1,.,.,.,.,.
Cc1noc(C)c1NC(=O)Nc1cccc2c1O[C@@H](CN(C)S(=O)(=O)c1ccc(Cl)cc1)[C@@H](C)CN([C@H](C)CO)C2=O,-10,12,.,.,.,.
CCn1c(Sc2ccc([N+](=O)[O-])cn2)nnc1-c1ccco1,13,71*,0,9,-6,39
CC1=NOC(=O)/C1=C\c1ccc(-c2ccc(Cl)c(C(=O)O)c2)o1,-1,8,9,0,3,2
COc1ccccc1-c1cc(NC=O)c2ncc(-c3ccc(S(C)(=O)=O)cc3)n2c1,26,63*,7,25,.,-7
CN(C)CCCNC(=O)[C@H]1[C@H](CO)[C@H]2Cn3c(ccc(-c4cccc(F)c4)c3=O)[C@H]2N1C,-7,-22,.,.,.,.
CCCCN(C)CC(O)Cn1cc(/C=C/C(=O)c2ccc(C)cc2)c2ccccc21 (stereo not given),35,44,21,100*,7,-2
Cc1ccccc1Nc1nc(NCc2ccco2)c2ccccc2n1,-21,19,3,-145,-24,71
COc1ccc2cc(C(=O)/C=C/c3cc(OC)c(O)c(OC)c3)ccc2c1,4,3,8,-58,7,-29
O=C(NC1CCCCC1)N1CC2(C1)[C@H](c1ccccc1)[C@H](CO)N2CC1CC1,-4,.,.,.,.,.
CC(=O)NC(C)c1cc(Cl)c2cccnc2c1O (stereo not given),21,25,-1,31,10,27
Cc1ccc(S(=O)(=O)N(C)C[C@@H]2OCCCC[C@H](C)Oc3ccc(NS(=O)(=O)c4cccs4)cc3C(=O)N([C@H](C)CO)C[C@H]2C)cc1,11,78*,.,.,.,.
O=C(OCCN1C(=O)c2cccc3c(N4CCOCC4)ccc(c23)C1=O)c1ccc(Cl)cc1Cl,.,8,-4,24,23,22
Cc1cnc(NC(=O)c2sc3ccccc3c2Cl)s1,72*,6,-3,8,18,18
SMILES,EWS-Fli inh,PAX8 reporter,ABHD5-PLIN5 inh,Peg3 promoter,MITF TRPM1 inh,Shn3 3UTR inh
COc1ccccc1C#Cc1ccc2c(c1)O[C@@H](CN(C)Cc1ccncc1)[C@H](C)CN([C@@H](C)CO)S2(=O)=O,34,101*,.,.,.,.
C/C=C/c1ccc([C@H]2[C@@H](CO)N(S(=O)(=O)CC)[C@H]2CN(C)C(=O)CC)cc1,-1,.,.,.,.,.
COc1ccc(/C=N/Nc2nc(-c3ccc(C)cc3)c(NC(C)=O)s2)cc1OC,-7,15,3,-2,-9,-9
CCN(C(=O)COC(=O)c1c2c(nc3ccccc13)/C(=C/c1ccccc1)CC(C)C2)C1CCS(=O)(=O)C1 (stereo not given),.,67*,9,29,12,4
C[C@@H]1CCCCO[C@@H](CN(C)C(=O)NC2CCCCC2)[C@@H](C)CN([C@@H](C)CO)C(=O)c2cc(NC(=O)Nc3ccc(C(F)(F)F)cc3)ccc2O1,4,74*,.,.,.,.
CCOc1ccccc1NC(=O)Nc1ccc2c(c1)OCO2,-46,-24,-3,-108,-21,-14
CCCNC(=O)N[C@H]1CC[C@H](CC(=O)NCCc2ccccc2)O[C@@H]1CO,-3,3,.,.,.,.
O=C(Nc1nc(-c2ccccn2)cs1)c1cccc(S(=O)(=O)N2CCOCC2)c1,14,81*,1,49,41,88*
C[C@@H]1CCCCO[C@@H](CN(C)Cc2ccc(C(F)(F)F)cc2)[C@H](C)CN([C@@H](C)CO)C(=O)c2cc(NC(=O)Nc3ccccc3)ccc2O1,3,?,.,.,.,.
CCC(=O)Nc1ccc2c(c1)C(=O)N(C)[C@H]1CC[C@@H](CC(=O)Nc3cccc(OC)c3)O[C@@H]1CO2,-2,5,.,.,.,.
CC(=O)O[C@@H]1[C@H]2[C@@H](C[C@@H](C)[C@@H]3C=CC(=O)[C@@]13C)OC(=O)[C@@H]2C,-6,-14,-2,-4,2,-30
C[C@@H]1CN([C@H](C)CO)C(=O)c2cc(NC(=O)Nc3ccc(C(F)(F)F)cc3)ccc2O[C@@H]1CN(C)C(=O)Nc1ccc2c(c1)OCO2,-1,.,.,.,.,.
CC[C@@]1(O)C(=O)OCc2c1cc1n(c2=O)Cc2cc3c(N)cccc3nc2-1,?,99*,-7,72*,80*,36
C[C@@H]1CN([C@H](C)CO)C(=O)c2cc(NC(=O)Nc3ccc(F)cc3)ccc2O[C@@H](C)CCCCO[C@H]1CN(C)C(=O)Nc1ccc(C(F)(F)F)cc1,-1,87*,.,.,.,.
COc1ccc(S(=O)(=O)Nc2ccc3c(c2)C(=O)N([C@H](C)CO)C[C@H](C)[C@@H](CN(C)Cc2ccc(Cl)c(Cl)c2)OCCCC[C@@H](C)O3)cc1,35,94*,.,.,.,.
O=C(Nc1ccc(Oc2c(F)c(F)c(F)c(F)c2F)cc1)OC1CCN2Cc3ccccc3N=C12 (stereo not given),.,.,7,109*,62*,50
O=C(C[C@H]1C/C=C\C[C@H](NC(=O)OCC2c3ccccc3-c3ccccc32)C(=O)O[C@H](c2ccccc2)CNC1=O)N[C@H](CO)Cc1ccccc1,.,.,0,87*,33,42
